Among the test systems are DU-145 prostate; MALME-3M melanoma; MDA-MB-231 breast; RXF 393 renal; SF-268 CNS; SF-295 CNS; SF-539 CNS; UACC-257 melanoma; M14 melanoma.
Assay in all cases: NCI-60 one-dose screen, 48 h (100 = growth as untreated, 0 = no growth, -100 = all killed)
Conditions in all cases: 10 µM

The panel holds about 83,000 compounds, 20% with a hit somewhere; the sample as a whole holds those more often.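 Cell lines were cultured in 96-well plates, exposed to a single compound concentration, and assessed for percent growth 48 hours later.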 A number with no mark means an inactive call. The source made the active and inactive calls. The calls were made as follows: active = growth percent below 10; inactive = the rest.

Turning to `COc1ccc(-c2nc(S(=O)(=O)c3ccccc3)c(S(C)(=O)=O)o2)cc1`, the growth in the assay on DU-145 prostate is -92.8% (active); in the assay with MALME-3M melanoma, -92.7% (active); with MDA-MB-231 breast, -76.2% (active); with RXF 393 renal, -90.8% (active); with SF-268 CNS, 61.8%; with SF-295 CNS, 87.3%. Besides, the growth in the assay on SF-539 CNS was -95.9% (active); with UACC-257 melanoma, -38.6% (active); in the assay on M14 melanoma it was -24% (active).
On to `COc1ccc(C(C)=C(c2ccc(OCCCN(C)C)cc2)c2ccc(OCCCN(C)C)cc2)cc1`, for which the growth in the assay on DU-145 prostate was -96.4% (active); in the assay with MALME-3M melanoma it was -97% (active); in the assay with MDA-MB-231 breast it was -97.4% (active); in the assay with RXF 393 renal, -94.6% (active); with SF-268 CNS, -73.7% (active); with SF-295 CNS it was -85.2% (active). Also, the growth with SF-539 CNS is -99.5% (active); with UACC-257 melanoma, -96.1% (active); in the assay on M14 melanoma, -79.8% (active).
For the compound `CC(=O)c1ccc(NC(=O)NCn2c(=O)[nH]c3ccccc3c2=O)cc1`, the growth in the assay on DU-145 prostate was 104%; with MALME-3M melanoma, 93.2%; with MDA-MB-231 breast, 95.1%; with RXF 393 renal, 97.4%; with SF-268 CNS, 128%; with SF-295 CNS, 92.7%. For the same compound, the values for the growth in the assay on SF-539 CNS, in the assay on UACC-257 melanoma and with M14 melanoma were 90.6%, 98.6% and 110%, respectively.
Turning to `CN1CCN(c2ccc(Nc3nc(N4CCN(S(=O)(=O)c5ccc(F)cc5)CC4)c4sccc4n3)cc2)CC1`, the growth is -84% (active) in the assay on DU-145 prostate; -97.9% (active) with MALME-3M melanoma; -94.6% (active) in the assay with MDA-MB-231 breast; -89.1% (active) in the assay on RXF 393 renal; -72.3% (active) with SF-268 CNS; -88.5% (active) in the assay with SF-295 CNS. Further, the growth in the assay with SF-539 CNS was -100% (active); in the assay on UACC-257 melanoma, -86.1% (active); with M14 melanoma, -56.9% (active).
In the case of `Cc1ccc(/C=C(\C#N)n2nnc3c(F)cccc32)cc1`, the growth is 13.9% in the assay on DU-145 prostate; 34.7% in the assay with MALME-3M melanoma; -18.1% (active) with MDA-MB-231 breast; -4.78% (active) in the assay with RXF 393 renal; 24.3% in the assay with SF-268 CNS; 16% in the assay on SF-295 CNS. The growth was -27.9% (active) in the assay with SF-539 CNS, 38.6% with UACC-257 melanoma and 36.6% in the assay on M14 melanoma.
Consider `CNC(=O)c1cccc(N2CCc3c2ccc(NC(=O)Nc2ccc(N4CCN(C)CC4)c(C(F)(F)F)c2)c3F)c1`, for which the growth was -76.2% (active) in the assay with DU-145 prostate; -96.3% (active) in the assay on MALME-3M melanoma; -94.8% (active) with MDA-MB-231 breast; -85.3% (active) with RXF 393 renal; -62.7% (active) in the assay on SF-268 CNS; -97.2% (active) with SF-295 CNS. Moreover, the growth with SF-539 CNS was -100% (active); with UACC-257 melanoma, -35% (active); in the assay on M14 melanoma, -93.3% (active).
For `CNC(=O)c1cc(-c2ccc(NC(=O)Nc3ccc(C)cc3)cc2)nc2cccnc12`, the growth in the assay on DU-145 prostate was 109%; with MALME-3M melanoma it was 109%; in the assay on MDA-MB-231 breast it was 93.3%; with RXF 393 renal, 100%; in the assay on SF-268 CNS, 104%; in the assay on SF-295 CNS, 95.6%. The growth was 99% in the assay on SF-539 CNS, 123% in the assay with UACC-257 melanoma and 116% in the assay on M14 melanoma.
For the compound `C#CCNC(=O)[C@]12CCC(C)(C)C[C@H]1C1=CC[C@@H]3[C@@](C)(CCC#N)[C@H](C(=C)C)CC[C@@]3(C)[C@]1(C)CC2`, the growth with DU-145 prostate was 91.4%; with MALME-3M melanoma it was 75.9%; with MDA-MB-231 breast it was 39.6%; with RXF 393 renal it was 66.8%; with SF-268 CNS it was 86.2%; in the assay on SF-295 CNS, 38.2%. Besides, the figures for the growth with SF-539 CNS, in the assay on UACC-257 melanoma and with M14 melanoma were 83.4%, 54.4% and 76.3%, respectively.
On to `Cc1ccc(NC(=O)c2ccc(-n3c(=O)[nH]c4ccccc4c3=O)cc2)cc1`, for which the growth was 102% with DU-145 prostate; 84.8% in the assay on MALME-3M melanoma; 64.6% in the assay on MDA-MB-231 breast; 54.3% in the assay on RXF 393 renal; 84.4% in the assay with SF-268 CNS; 91.9% in the assay on SF-295 CNS. The growth is 38% with SF-539 CNS, 122% in the assay with UACC-257 melanoma and 101% in the assay with M14 melanoma.
With `CCCS(=O)(=O)c1oc(-c2ccc(F)cc2)nc1S(=O)(=O)c1ccc(F)cc1`, the growth in the assay on DU-145 prostate is -85.8% (active); in the assay with MALME-3M melanoma, -98.8% (active); in the assay on MDA-MB-231 breast, -91.9% (active); in the assay with RXF 393 renal, -97.5% (active); in the assay with SF-268 CNS it was 52.2%; with SF-295 CNS, 78.2%. For the same compound, the growth is -94.2% (active) in the assay with SF-539 CNS, -30.9% (active) in the assay on UACC-257 melanoma and -37.5% (active) in the assay on M14 melanoma.
Take `NC(=Nc1ccc(OCCCCCCCCn2ccnn2)cc1)c1ccccc1`: the growth was 26.7% with DU-145 prostate; 45.1% with MALME-3M melanoma; 13.8% in the assay with MDA-MB-231 breast; 72.4% in the assay on SF-268 CNS; 10.1% with SF-295 CNS; 50.8% in the assay with UACC-257 melanoma. In the assay with M14 melanoma, the growth is 18.4%.
`CCCCCc1ccc(S(=O)(=O)Nc2cc(-c3csc(N(C)C(C)=O)n3)ccc2N2CCN(C)CC2)cc1`: the growth is 70.5% with DU-145 prostate; -57.1% (active) in the assay on MALME-3M melanoma; -2.21% (active) in the assay on MDA-MB-231 breast; -73.8% (active) in the assay with RXF 393 renal; 73.2% with SF-268 CNS; -10.1% (active) in the assay on SF-295 CNS. The growth in the assay with SF-539 CNS is -58.7% (active); in the assay on UACC-257 melanoma, -21.8% (active); in the assay on M14 melanoma it was 28.3%.
As for `COc1cccc(-c2nn(-c3ccccc3)cc2-c2ccnc(NCCCNC(=O)Nc3ccc(F)cc3)c2)c1`, the growth in the assay on DU-145 prostate is 54.1%; with MALME-3M melanoma it was -24.7% (active); in the assay on MDA-MB-231 breast it was -1.32% (active); in the assay on RXF 393 renal, 0.912% (active); with SF-268 CNS it was 26.1%; in the assay on SF-295 CNS, -40.5% (active). Further, the growth is -29.9% (active) in the assay with SF-539 CNS, -11.9% (active) with UACC-257 melanoma and -21% (active) in the assay on M14 melanoma.
With `C=C(C)[C@@H]1CC[C@]2(C(=O)OC)CC[C@]3(C)[C@H](CC[C@@H]4[C@@]5(C)CC[C@H](N)C(C)(C)[C@@H]5CC[C@]43C)[C@@H]12`, the growth is -87.9% (active) in the assay with DU-145 prostate; -97.7% (active) in the assay with MALME-3M melanoma; -97.8% (active) in the assay on MDA-MB-231 breast; -96% (active) in the assay with RXF 393 renal; -65.3% (active) in the assay on SF-268 CNS; -94.1% (active) in the assay on SF-295 CNS. Also, the growth with SF-539 CNS was -99.8% (active); in the assay with UACC-257 melanoma it was -70% (active); in the assay with M14 melanoma, -74% (active).
`C=C1CC[C@H](C(=C)C)[C@H]2C=C(C)C(=O)C3=C(C(=O)[C@@](C)(O)C3)[C@H]12`: the growth in the assay with DU-145 prostate is -45.4% (active); with MALME-3M melanoma it was -79.1% (active); in the assay on MDA-MB-231 breast, -70.1% (active); with RXF 393 renal, -82.7% (active); with SF-268 CNS, -50.1% (active); in the assay with SF-295 CNS it was -86.4% (active). Besides, the growth with SF-539 CNS is -98.4% (active); with UACC-257 melanoma, -97.3% (active); in the assay with M14 melanoma, -30.3% (active).
Regarding `CCN1CCN(c2ccc(NC(=O)Nc3ccc4c(c3F)CCN4c3ccnc(C(=O)NC)c3)cc2C(F)(F)F)CC1`, the growth with DU-145 prostate is -91.2% (active); in the assay on MALME-3M melanoma it was -94.3% (active); in the assay with MDA-MB-231 breast, -88.9% (active); with RXF 393 renal it was -93% (active); in the assay on SF-268 CNS, -64.2% (active); in the assay on SF-295 CNS, -74.1% (active). In addition, the growth was -100% (active) with SF-539 CNS, 99.3% in the assay with UACC-257 melanoma and -92.6% (active) in the assay with M14 melanoma.
In the case of `O=C1CCC(N2Cc3c(C#CCCCNC(=O)c4ccc(NC(=O)[C@@H]5NC6(CCCCC6)[C@@]6(C(=O)Nc7cc(Cl)ccc76)[C@H]5c5cccc(Cl)c5F)cc4)cccc3C2=O)C(=O)N1` (stereo not given in full), the growth in the assay with DU-145 prostate was 82.1%; in the assay on MALME-3M melanoma, 17.7%; in the assay with MDA-MB-231 breast, 52%; in the assay on RXF 393 renal, 46.3%; with SF-268 CNS, 70.3%; in the assay on SF-295 CNS, 54.8%. The figures for the growth in the assay on SF-539 CNS, in the assay with UACC-257 melanoma and in the assay on M14 melanoma were 35.1%, 60.5% and 50.1%, respectively.
As to `COc1cccc(C(N)=Nc2ccc(OCCCCCCn3cncn3)cc2)c1`, the growth in the assay with DU-145 prostate was 33%; with MALME-3M melanoma, 43.4%; with MDA-MB-231 breast it was 13.6%; in the assay with SF-268 CNS it was 68.9%; with SF-539 CNS, -31.3% (active); in the assay on UACC-257 melanoma it was 56%. The growth in the assay with M14 melanoma is 9.26% (active).
`COC1CC(Cn2cc(COc3ccc4ccc(=O)oc4c3)nn2)C(OCc2ccccc2)C(OCc2ccccc2)C1OCc1ccccc1` (stereo not given): the growth with DU-145 prostate is 101%; in the assay with MALME-3M melanoma it was 106%; with MDA-MB-231 breast it was 99.7%; in the assay on RXF 393 renal, 80.1%; in the assay with SF-268 CNS it was 122%; with SF-295 CNS, 102%. For the same compound, the growth in the assay with SF-539 CNS is 102%; in the assay with UACC-257 melanoma, 110%; with M14 melanoma it was 102%.
Regarding `CC(=C(c1ccc(OCCN2CCCCCC2)cc1)c1ccc(OCCN2CCCCCC2)cc1)c1ccc(Cl)cc1`, the growth in the assay on DU-145 prostate is -96.1% (active); in the assay on MALME-3M melanoma it was -98.9% (active); with MDA-MB-231 breast it was -98.8% (active); with RXF 393 renal, -99.4% (active); in the assay on SF-268 CNS, -84.9% (active); in the assay with SF-295 CNS it was -80.6% (active). Also, the growth was -100% (active) in the assay with SF-539 CNS, -96.3% (active) in the assay on UACC-257 melanoma and -57.9% (active) in the assay with M14 melanoma.
With `C[C@H]1[C@H](C)CC[C@]2(COC(=O)CCC(=O)NCC#CCN3CCNCC3)CC[C@]3(C)C(=CC[C@@H]4[C@@]5(C)CCCNC(C)(C)[C@@H]5CC[C@]43C)[C@H]12`, the growth is 74.4% in the assay with DU-145 prostate; -38.7% (active) in the assay with MALME-3M melanoma; 43.4% in the assay with MDA-MB-231 breast; 50.3% in the assay on RXF 393 renal; 77.1% with SF-268 CNS; 28.1% in the assay on SF-295 CNS. The growth with SF-539 CNS is 41.9%; in the assay with UACC-257 melanoma, 26.3%; in the assay on M14 melanoma, -16.7% (active).

The values are drawn from PubChem BioAssay (NCI).
